Among the test systems are SK-MEL-2 melanoma; EKVX NSCLC; SN12C renal; UO-31 renal; TK-10 renal; ACHN renal; CAKI-1 renal; A498 renal; CCRF-CEM leukemia; MOLT-4 leukemia.
What all share (test): NCI-60 one-dose screen, 48 h (100 = growth as untreated, 0 = no growth, -100 = all killed)
Settings in all cases: 10 µM unless noted

This is part of a sample that, as a whole, favours compounds with a hit. Of some 83,000 tested, about 20% had one in any assay.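 Interpretation: 100, growth as untreated; towards 0, rising growth inhibition; 0, no net growth; 0 to -100, cell death. Compounds scoring below 10 were considered active.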 A number with no mark means an inactive call. Calls of active or inactive are those of the source.

The record followed here is PubChem BioAssay (NCI).

Regarding `Brc1ccc(-c2n(Cc3ccc4ccccc4c3)c(-c3ccccc3)c(-c3ccccc3)[n+]2Cc2ccc3ccccc3c2)cc1`, the growth in the assay on SK-MEL-2 melanoma is -90.1% (active); in the assay with EKVX NSCLC, -86.7% (active); in the assay on SN12C renal, -85.4% (active); in the assay with UO-31 renal, -79% (active); in the assay with TK-10 renal, -92.5% (active); in the assay with ACHN renal, -100% (active). Further, the growth was -97% (active) in the assay with CAKI-1 renal, -94% (active) in the assay with A498 renal, -10.5% (active) in the assay on CCRF-CEM leukemia and -5.89% (active) in the assay on MOLT-4 leukemia.

Regarding `CC(=O)Nc1ccc(-c2nc3cc(-c4ccc(O)cc4)ccc3n2C)cc1`, the growth in the assay with SK-MEL-2 melanoma is 84.1%; in the assay on EKVX NSCLC it was 56.3%; with SN12C renal it was 40.1%; in the assay on UO-31 renal it was 30.8%; in the assay on TK-10 renal it was 79%; with ACHN renal, 50.3%. Further, the growth was 34.6% in the assay with CAKI-1 renal, 72.4% with A498 renal, 43.8% in the assay on CCRF-CEM leukemia and 13.9% in the assay on MOLT-4 leukemia.

In the case of `Cc1ccc(-c2nc(C#N)c(S(=O)(=O)N3CCN(S(=O)(=O)c4ccc(Cl)cc4)CC3)o2)cc1`, the growth in the assay with SK-MEL-2 melanoma is 95.7%; in the assay on EKVX NSCLC, 99%; with SN12C renal, 93.4%; in the assay with UO-31 renal, 97.3%; with TK-10 renal, 117%; in the assay with ACHN renal, 43.8%. Further, the growth in the assay with CAKI-1 renal was 94.1%; with A498 renal, 107%; in the assay on CCRF-CEM leukemia, 13.1%; with MOLT-4 leukemia it was 75.7%.

As for `COc1ccc2c(c1)c(-c1cc3nc(-c4cn(C)c5ncccc45)cc(N)n3n1)cn2C`, the growth was -71.9% (active) with SK-MEL-2 melanoma; -22.8% (active) in the assay on EKVX NSCLC; -60.2% (active) with SN12C renal; -62.1% (active) in the assay on UO-31 renal; -27.8% (active) with TK-10 renal; -100% (active) in the assay on ACHN renal. For the same molecule, the growth with CAKI-1 renal was -35.9% (active); in the assay on A498 renal, 16.6%; in the assay with CCRF-CEM leukemia it was -22% (active); with MOLT-4 leukemia, -42.5% (active).

As to `NS(=O)(=O)c1ccc(N=Nc2c(O)n(CC(=O)Nc3ccccc3)c3ccccc23)cc1`, the growth with SK-MEL-2 melanoma is 42.7%; with EKVX NSCLC it was 38.4%; with SN12C renal, 52.7%; in the assay on UO-31 renal, 31.1%; in the assay on TK-10 renal, 84%; in the assay with ACHN renal it was 11%. Further, the growth was 7.36% (active) with CAKI-1 renal, 60% in the assay on A498 renal, 50.2% in the assay on CCRF-CEM leukemia and 7.09% (active) with MOLT-4 leukemia.

As for `S=C(Nc1ccccc1)Nc1ccc(OCc2nc3ccccc3[nH]2)cc1`, the growth in the assay on SK-MEL-2 melanoma was 24.6%; with EKVX NSCLC it was 46.3%; in the assay on SN12C renal, 47.1%; in the assay with UO-31 renal it was 30.4%; in the assay with TK-10 renal it was 72.3%; in the assay on ACHN renal, 24.6%. Besides, the growth is 18.9% with CAKI-1 renal, 72.1% in the assay on A498 renal, 28.9% with CCRF-CEM leukemia and 19.8% in the assay on MOLT-4 leukemia.

With `OCNc1ccc(-n2cnc3cc(-c4ccc(O)cc4)ccc32)cc1C(F)(F)F`, the growth with SK-MEL-2 melanoma is 21.7%; in the assay on EKVX NSCLC, 34.7%; with SN12C renal, 19.7%; with UO-31 renal it was 13.1%; in the assay on TK-10 renal, 46.6%; in the assay on ACHN renal, 12.2%. Besides, the growth is 33.5% with CAKI-1 renal, 74.9% with A498 renal, 31.9% in the assay on CCRF-CEM leukemia and 15% in the assay on MOLT-4 leukemia.

On to `Cn1nc(C(F)(F)F)cc1-c1cc(Cl)c(COc2ccc(Cl)cc2)c(-c2ccc(Cl)c(C(F)(F)F)c2)c1O`, for which the growth in the assay with SK-MEL-2 melanoma is -81.6% (active); in the assay on EKVX NSCLC, -2.8% (active); with SN12C renal, -51.4% (active); in the assay with UO-31 renal it was -48.4% (active); with TK-10 renal, 3.16% (active); in the assay on ACHN renal, -5.03% (active). Besides, the growth in the assay on CAKI-1 renal is -15.9% (active); with A498 renal, -11.9% (active); in the assay on CCRF-CEM leukemia, -34.3% (active); in the assay with MOLT-4 leukemia it was -23.1% (active).

For the molecule `CCOC(=O)c1ccc(Nc2nc(NN)nc(-c3ccc(OC)cc3)c2C#N)cc1`, the growth in the assay on SK-MEL-2 melanoma is 114%; with EKVX NSCLC, 118%; in the assay on SN12C renal it was 114%; with UO-31 renal, 93.8%; in the assay with TK-10 renal, 120%; with ACHN renal, 113%. The growth was 105% in the assay with CAKI-1 renal, 118% in the assay on A498 renal, -5.35% (active) with CCRF-CEM leukemia and 36.1% with MOLT-4 leukemia.

`O=c1[nH]c2ccc(Cl)cc2cc1CSc1nccc(-c2ccc(Cl)cc2)n1`: the growth was 34.5% with SK-MEL-2 melanoma; 42.8% in the assay with EKVX NSCLC; 39.9% in the assay on SN12C renal; 60% in the assay with UO-31 renal; 88.2% with TK-10 renal; 20.2% with ACHN renal. Besides, the growth was -51.3% (active) with CAKI-1 renal, 98.4% in the assay on A498 renal, 113% in the assay on CCRF-CEM leukemia and 85.5% in the assay on MOLT-4 leukemia.

Consider `Cc1cc2nc3c4ccccc4n(CCNCCN(C)C)c3nc2cc1C`, for which the growth in the assay with SK-MEL-2 melanoma was 25.4%; in the assay with EKVX NSCLC it was 73.2%; with SN12C renal, 25.3%; in the assay with UO-31 renal, -16.5% (active); with TK-10 renal, 54.5%; with ACHN renal, 11%. Also, the growth in the assay on CAKI-1 renal was 14.1%; in the assay with A498 renal, 75.4%; with CCRF-CEM leukemia, 21.7%; in the assay on MOLT-4 leukemia, 4.83% (active).

As to `O=C(O)c1ccc(-c2ccc(/C=N/NC(=O)c3[nH]c4ccc(Br)cc4c3-c3ccccc3)o2)cc1`, the growth in the assay with SK-MEL-2 melanoma is -16.5% (active); in the assay on EKVX NSCLC, 22.3%; in the assay with SN12C renal, 5.99% (active); in the assay with UO-31 renal, 24.5%; in the assay on TK-10 renal it was 41.2%; with ACHN renal, 32.5%. Moreover, the growth was 38.5% with CAKI-1 renal, 98.5% in the assay with A498 renal, -0.481% (active) in the assay on CCRF-CEM leukemia and 14.1% in the assay on MOLT-4 leukemia.

For the molecule `CN1CCN(/C(=N\c2sc(-c3ccccc3)nc2-c2ccccc2)c2ccccc2)CC1`, the growth in the assay with SK-MEL-2 melanoma is 115%; in the assay on EKVX NSCLC, 81.3%; with SN12C renal it was 82.7%; with UO-31 renal it was 82.4%; in the assay on TK-10 renal, 105%; in the assay with ACHN renal it was 95.3%. In addition, the growth in the assay with CAKI-1 renal is 72.7%; in the assay on A498 renal it was 122%; in the assay with CCRF-CEM leukemia, 57.3%; with MOLT-4 leukemia it was 40.9%.
